This is an account of results in PubChem BioAssay.

Experiment [1] can be described thus: small molecules captured by biotinylated probe aFSTL3 – biochemical, small-molecule microarray, fluorescence 635/667, stem cell growth factor project, primary screen (AID 1064).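 Also: measures binding of the biotinylated anti-FSTL3 antibody to printed compounds.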 To be noted: higher = more signal.
Experiment [2] is described as follows: binders from COS7 lysate, DM2A8 probe, primary screen, torsin A project, cell lysate, small-molecule microarray, fluorescence 635/667 (AID 1065). To be noted: higher = more signal, COS7 lysate expressing mutant human TOR1A.
The nature of experiment [3]: small molecules captured by biotinylated probe aFGF2 – biochemical, small-molecule microarray, fluorescence 635/667, stem cell growth factor project, primary screen (AID 1067).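 Also: measures binding of biotinylated aFGF2 protein to printed compounds on slides; z-score merges feature fluorescence and signal-to-noise across triplicate slides.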 The following applies: higher = more signal.
Experiment [4] can be described thus: small molecules captured by biotinylated probe aFGF10 – biochemical, small-molecule microarray, fluorescence 635/667, stem cell growth factor project, primary screen (AID 1071).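 Also: score merges 667 nm spot intensity and signal to noise from triplicate slides.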 To be noted: higher = more signal.
Experiment [5] addresses Neurogenic locus notch homolog protein 2 (Homo sapiens) (UniProt Q04721). Put plainly: small molecules binding Notch2 protein – biochemical, small-molecule microarray, 635 nm fluorescence, stem cell growth factors, primary screen (AID 1073). To be noted: higher = more signal.
Experiment [6] concerns the target Pro-neuregulin-1, membrane-bound isoform (Homo sapiens) (UniProt Q02297). Kind of experiment: small molecules binding neuregulin-1 protein – biochemical, small-molecule microarray, fluorescence 635/667, psychiatric disease protein project, primary screen (AID 1075).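 Also: score combines 667 nm spot fluorescence with signal to noise.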 To be noted: NRG1 binding, 635 nm fluorescence, higher = more signal.
The test system of experiment [7] is Neuregulin-1 EGF-like domain. Put plainly: small molecules binding NRG1 EGF domain – biochemical, small-molecule microarray, 635 nm fluorescence, primary screen (AID 1081).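 Also: binding of the protein to compounds printed on small-molecule microarray slides.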 To be noted: higher = more signal.
Experiment [8] in a line: FRG1 expression reporter modulators in myotubes – cell-based, C2C12 myotubes, firefly/Renilla luciferase, luminescence, FRG1 inhibition for FSHD, primary screen (AID 1084). To be noted: FRG1 promoter luciferase, higher = more signal, called active from +8 up or from −8 down.
The nature of experiment [9]: small molecules captured by biotinylated probe aFST – biochemical, small-molecule microarray, fluorescence 635/667, stem cell growth factor project, primary screen (AID 1086).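 Also: score merges 667 nm fluorescence with signal-to-noise of each printed compound spot.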 The following applies: higher = more signal.
The nature of experiment [10]: binders of probe aHhip on microarray, primary screen, stem cell growth factor project, biochemical, small-molecule microarray, fluorescence 635/667 (AID 1087).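 Also: score merges spot fluorescence at 667nm with spot signal to noise ratio.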 To be noted: higher = more signal.
In experiment [11] the test system is PRMT1 (protein arginine N-methyltransferase 1). Put plainly: small molecules binding arginine methyltransferase PRMT1 – biochemical, small-molecule microarray, 635 nm fluorescence, primary screen (AID 1088).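 Also: binding of Prmt1 protein to compounds spotted on small-molecule microarray slides.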 The following applies: higher = more signal.
Experiment [12] can be described thus: growth effects on S. cerevisiae YJM789 – YJM789 clinical isolate, OD600, 24 h, basal, primary screen (AID 1089).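 Also: growth of clinical yeast isolate S. cerevisiae YJM 789 seeded 1000 cells per well; test concentration not given here.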 The following applies: higher = more signal, called active from +8 up or from −8 down.
Experiment [13] can be described thus: S. pombe growth modifiers, basal conditions – strain 972, OD600, 24 h, no modulator, primary screen (AID 1090).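 Also: basal condition with compound alone and no growth modifier present; test concentration not given here.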 The following applies: S. pombe 972 growth, higher = more signal, called active from +8 up or from −8 down.
Experiment [14] in a line: budding yeast growth modifiers under rapamycin – strain BY4716, OD600, 96 h, primary screen (AID 1091). Also: test concentration not given here. To be noted: S. cerevisiae BY4716 + rapamycin, higher = more signal, called active from +8 up or from −8 down.
Experiment [15] has as its target Torsin-1A-interacting protein 2 (Homo sapiens) (UniProt Q8NFQ8). Kind of experiment: small molecules binding lysate-expressed LULL1 – cell lysate, human LULL1 lysate, 635/667 nm fluorescence, primary screen (AID 1092).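 Also: score merges per-feature 667 nm fluorescence with signal-to-noise.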 The following applies: small-molecule microarray, hLULL1 lysate binding, 635 nm fluorescence; higher = more signal.
Experiment [16] can be described thus: optical density change of DRC41 E. coli – strain DRC41, OD650, 24 h, E. coli filamentation project, primary screen (AID 1093).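 Also: MC1000 strain lacking acrAB efflux and sulA so SOS filamentation is blocked; test concentration not given here.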 The following applies: E. coli DRC41 growth, higher = more signal, called active from +8 up or from −8 down.
Experiment [17] can be described thus: probe aLefty2 binding to arrayed compounds – biochemical, biotinylated probe, 635/667 nm fluorescence, primary screen (AID 1094).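 Also: score merges spot fluorescence near 667 nm with spot signal-to-noise ratio.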 To be noted: small-molecule microarray, higher = more signal.
Experiment [18] has as its system Noggin (protein binding on small-molecule microarray). Kind of experiment: small molecules binding Noggin protein – biochemical, 635/667 nm fluorescence, primary screen (AID 1095).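 Also: score merges 667 nm feature fluorescence with signal to noise over triplicate slides.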 The following applies: 635 nm fluorescence, higher = more signal.
Experiment [19] has as its target Neurogenic locus notch homolog protein 3 (Homo sapiens) (UniProt Q9UM47). Kind of experiment: small molecules binding NOTCH3 protein – biochemical, 635/667 nm fluorescence, primary screen (AID 1096). The following applies: small-molecule microarray, 635 nm fluorescence, higher = more signal.
Experiment [20] is described as follows: probe aEGFR binding to arrayed compounds – biochemical, biotinylated probe, 635/667 nm fluorescence, primary screen (AID 1097).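 Also: probe is a biotinylated anti-EGFR antibody binding compounds printed on slides; score combines fluorescence near 667 nm and signal to noise of each spot.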 The following applies: small-molecule microarray, higher = more signal.

Active and inactive are the calls of the source.

Sequence of Neurogenic locus notch homolog protein 2 (Homo sapiens) (Q04721 whole entry, looked up, canonical isoform): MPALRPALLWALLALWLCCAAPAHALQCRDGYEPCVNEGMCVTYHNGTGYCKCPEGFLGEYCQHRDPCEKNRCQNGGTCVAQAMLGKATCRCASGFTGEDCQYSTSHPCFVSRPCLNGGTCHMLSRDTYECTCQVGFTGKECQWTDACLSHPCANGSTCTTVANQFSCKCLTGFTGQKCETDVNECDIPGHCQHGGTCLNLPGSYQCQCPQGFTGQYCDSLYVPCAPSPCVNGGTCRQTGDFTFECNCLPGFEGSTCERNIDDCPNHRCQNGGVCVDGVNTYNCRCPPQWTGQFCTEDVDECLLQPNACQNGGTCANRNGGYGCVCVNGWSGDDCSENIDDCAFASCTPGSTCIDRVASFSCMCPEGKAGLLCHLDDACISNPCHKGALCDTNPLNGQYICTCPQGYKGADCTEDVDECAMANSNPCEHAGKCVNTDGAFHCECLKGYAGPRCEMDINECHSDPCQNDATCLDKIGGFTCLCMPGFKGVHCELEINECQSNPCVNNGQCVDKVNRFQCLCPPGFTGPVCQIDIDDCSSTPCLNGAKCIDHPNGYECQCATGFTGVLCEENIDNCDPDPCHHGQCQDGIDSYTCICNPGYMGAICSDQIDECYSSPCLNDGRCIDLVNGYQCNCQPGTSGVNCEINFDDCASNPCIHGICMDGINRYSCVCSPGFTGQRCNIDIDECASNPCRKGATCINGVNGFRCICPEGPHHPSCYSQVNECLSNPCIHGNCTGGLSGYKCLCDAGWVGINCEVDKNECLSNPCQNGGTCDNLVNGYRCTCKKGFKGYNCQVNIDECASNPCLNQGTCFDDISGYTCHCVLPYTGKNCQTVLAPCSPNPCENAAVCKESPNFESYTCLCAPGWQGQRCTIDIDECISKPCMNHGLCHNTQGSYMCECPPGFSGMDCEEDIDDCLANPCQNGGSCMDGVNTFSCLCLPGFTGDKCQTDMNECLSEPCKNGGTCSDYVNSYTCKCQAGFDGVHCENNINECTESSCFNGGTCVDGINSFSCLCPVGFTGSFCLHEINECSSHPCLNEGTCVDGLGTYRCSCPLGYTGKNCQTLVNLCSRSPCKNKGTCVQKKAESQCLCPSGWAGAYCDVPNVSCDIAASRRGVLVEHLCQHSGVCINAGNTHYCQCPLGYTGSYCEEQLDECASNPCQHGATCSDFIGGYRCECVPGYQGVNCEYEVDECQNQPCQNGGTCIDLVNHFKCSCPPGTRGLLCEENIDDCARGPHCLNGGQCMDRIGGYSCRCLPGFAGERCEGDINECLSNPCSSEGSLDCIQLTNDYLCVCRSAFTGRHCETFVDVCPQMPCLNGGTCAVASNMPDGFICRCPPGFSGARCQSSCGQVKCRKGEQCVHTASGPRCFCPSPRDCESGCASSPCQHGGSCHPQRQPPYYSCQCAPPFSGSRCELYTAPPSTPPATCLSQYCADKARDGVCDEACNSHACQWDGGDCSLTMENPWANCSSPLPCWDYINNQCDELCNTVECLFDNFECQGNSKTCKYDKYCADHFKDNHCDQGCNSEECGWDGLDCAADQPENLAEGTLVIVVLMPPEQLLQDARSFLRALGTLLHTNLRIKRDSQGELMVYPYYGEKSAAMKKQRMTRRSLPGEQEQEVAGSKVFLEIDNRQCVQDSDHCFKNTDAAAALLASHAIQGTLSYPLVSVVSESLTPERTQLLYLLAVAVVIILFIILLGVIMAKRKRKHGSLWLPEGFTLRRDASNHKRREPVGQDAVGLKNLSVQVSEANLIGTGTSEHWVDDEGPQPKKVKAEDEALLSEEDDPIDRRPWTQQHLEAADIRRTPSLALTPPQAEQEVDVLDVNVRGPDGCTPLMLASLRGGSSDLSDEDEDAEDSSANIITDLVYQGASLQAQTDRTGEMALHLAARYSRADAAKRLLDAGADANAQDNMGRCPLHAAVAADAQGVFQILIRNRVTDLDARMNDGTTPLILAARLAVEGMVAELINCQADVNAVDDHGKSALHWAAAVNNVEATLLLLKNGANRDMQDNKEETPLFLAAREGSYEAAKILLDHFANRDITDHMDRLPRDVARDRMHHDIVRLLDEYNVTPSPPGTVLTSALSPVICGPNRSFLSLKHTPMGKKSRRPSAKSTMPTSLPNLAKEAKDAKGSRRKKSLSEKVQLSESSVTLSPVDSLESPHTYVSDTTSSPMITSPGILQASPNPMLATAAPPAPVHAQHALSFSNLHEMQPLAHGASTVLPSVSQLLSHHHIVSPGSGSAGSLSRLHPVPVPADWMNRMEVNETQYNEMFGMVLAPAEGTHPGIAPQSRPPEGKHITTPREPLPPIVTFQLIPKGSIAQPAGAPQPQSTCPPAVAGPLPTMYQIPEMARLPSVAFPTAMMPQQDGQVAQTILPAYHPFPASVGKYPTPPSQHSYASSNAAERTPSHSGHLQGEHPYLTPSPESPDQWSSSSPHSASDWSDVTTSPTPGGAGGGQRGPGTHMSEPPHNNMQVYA
Sequence of Pro-neuregulin-1, membrane-bound isoform (Homo sapiens) (Q02297 whole entry, looked up, the tested form may be a part, canonical isoform): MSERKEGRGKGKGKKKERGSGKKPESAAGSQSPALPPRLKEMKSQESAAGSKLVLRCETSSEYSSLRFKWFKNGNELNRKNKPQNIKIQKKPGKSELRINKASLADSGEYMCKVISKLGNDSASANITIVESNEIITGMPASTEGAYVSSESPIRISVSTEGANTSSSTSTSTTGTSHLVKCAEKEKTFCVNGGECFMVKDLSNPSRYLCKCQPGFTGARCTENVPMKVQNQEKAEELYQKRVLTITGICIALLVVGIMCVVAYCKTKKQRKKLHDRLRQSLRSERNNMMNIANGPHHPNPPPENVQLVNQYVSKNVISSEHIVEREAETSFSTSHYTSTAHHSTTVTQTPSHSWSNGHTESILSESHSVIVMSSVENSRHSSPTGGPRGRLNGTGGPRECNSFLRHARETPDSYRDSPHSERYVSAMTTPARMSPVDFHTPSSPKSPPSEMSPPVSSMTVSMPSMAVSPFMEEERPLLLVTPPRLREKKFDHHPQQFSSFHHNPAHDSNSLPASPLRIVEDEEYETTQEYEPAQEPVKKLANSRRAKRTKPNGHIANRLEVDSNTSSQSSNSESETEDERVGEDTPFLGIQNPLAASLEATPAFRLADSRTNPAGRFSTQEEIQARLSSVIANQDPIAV
Sequence of Torsin-1A-interacting protein 2 (Homo sapiens) (Q8NFQ8 whole entry, looked up): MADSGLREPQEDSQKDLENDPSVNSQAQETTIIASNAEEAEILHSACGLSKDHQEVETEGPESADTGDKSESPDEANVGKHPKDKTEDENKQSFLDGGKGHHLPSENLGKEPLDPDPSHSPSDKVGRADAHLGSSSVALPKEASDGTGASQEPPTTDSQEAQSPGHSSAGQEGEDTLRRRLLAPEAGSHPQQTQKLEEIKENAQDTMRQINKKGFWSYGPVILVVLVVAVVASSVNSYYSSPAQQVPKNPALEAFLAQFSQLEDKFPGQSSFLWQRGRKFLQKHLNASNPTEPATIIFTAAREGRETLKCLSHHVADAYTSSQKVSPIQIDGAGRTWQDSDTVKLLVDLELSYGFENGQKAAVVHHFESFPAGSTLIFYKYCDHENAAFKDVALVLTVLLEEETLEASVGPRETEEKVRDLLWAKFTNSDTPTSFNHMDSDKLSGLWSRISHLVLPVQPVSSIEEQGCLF

For `CC(C)(C)OC(=O)CC[C@@]1(C(N)=O)N=C(c2ccc(OCCCO)cc2)O[C@@H]1c1ccccc1`, the composite z-score in [1] was 0.0075; in experiment [2], 1.93; in [3] it was -0.0399; in experiment [4], 0.558; in experiment [5], 1.29; in experiment [6] it was 1.71. The composite z-score was 1.24 in experiment [7]; 1.05 in experiment [9]; -0.134 in experiment [10]; 1.57 in [11]; 3.17 in [15]; 0.0917 in experiment [17]. Besides, the values for the composite z-score in experiment [18], in experiment [19] and in [20] were 0.392, 0.79 and 0.106, respectively. Further, the z-score is 0.18 (inactive) in [8]; -0.145 (inactive) in experiment [12]; -0.589 (inactive) in [13]; -0.399 (inactive) in [14]; -0.511 (inactive) in experiment [16].
Take `CCCCCN1CC=CC23O[C@@H]4/C=C\CCCOC(=O)C4[C@H]2C(=O)N(C(CO)C(C)C)[C@@H]3C1=O` (stereo not given in full): the composite z-score is -0.101 in [1]; -0.856 in [2]; -0.103 in experiment [3]; -0.106 in experiment [4]; -0.65 in experiment [5]; -0.583 in experiment [6]. In addition, the composite z-score in [7] is 1.52; in experiment [9], -0.384; in [10], 0.0854; in experiment [11], 0.0207; in [15], 0.868; in experiment [17] it was -0.124. In addition, the results for the composite z-score in experiment [18], in experiment [19] and in [20] were 0.0296, 0.243 and -0.201, respectively. Besides, the z-score is -0.196 (inactive) in experiment [8]; -0.215 (inactive) in [12]; -0.84 (inactive) in experiment [13]; -0.809 (inactive) in experiment [14]; 1.65 (inactive) in [16].
Regarding `O=C1[C@H]2C=C(Br)[C@H](C[C@@H]2OCCCCO)[C@@]12CO2`, the composite z-score in [1] was -0.441; in experiment [2], -0.199; in [3], -0.116; in experiment [4], 0.0593; in experiment [5], 0.0769; in experiment [6] it was -0.434. Moreover, the composite z-score in experiment [7] is -0.0036; in experiment [9], -0.241; in experiment [10] it was -0.0237; in [11], -0.162; in experiment [15], -0.99; in [17], -0.0778. The composite z-score in experiment [18] was -0.0486; in experiment [19] it was 0.221; in experiment [20], -0.0409. The z-score in experiment [8] was -0.636 (inactive); in [12], 0.176 (inactive); in experiment [13], -0.248 (inactive); in experiment [14], 0.93 (inactive); in experiment [16], -1.03 (inactive).
Consider `C=CCOC(=O)[C@H]1[C@@H]2C(=O)O[C@@H](c3ccccc3)[C@@H](c3ccccc3)N2[C@@H](c2ccc(OCCOC(=O)[C@@H]3C[C@@H]4C(=O)N[C@@H](CCCC[N+](C)(C)C)C(=O)N4[C@@H]3c3ccc(O)cc3)cc2)[C@]12C(=O)Nc1ccccc12`, for which the composite z-score was -0.518 in experiment [1]; 0.964 in experiment [2]; -0.0503 in [3]; 0.439 in experiment [4]; 0.459 in experiment [5]; 0.206 in [6]. Besides, the composite z-score in experiment [7] was 1.15; in experiment [9], -0.367; in [10], -0.0618; in [11], 1.55; in [15], 2.84; in experiment [17], 0.236. Moreover, the composite z-score in experiment [18] was 1.64; in experiment [19], 1.12; in [20], -0.0663. The z-score in experiment [8] was 0.277 (inactive); in experiment [12], -1.27 (inactive); in [13] it was -3.66 (inactive); in experiment [14], -1.02 (inactive); in [16] it was 0.155 (inactive).
For the molecule `CCCN1C(=O)[C@]2(CCS(=O)(=O)c3ccccc3)N=C(c3ccc(OCCCO)cc3)O[C@@H]2c2ccccc21`, the composite z-score in [1] is 0.375; in experiment [2], -0.212; in [3] it was -0.0027; in [4], 0.572; in [5] it was 0.58; in experiment [6] it was 1.28. Further, the composite z-score in [7] was 1.27; in experiment [9], 0.458; in [10], -0.0645; in experiment [11] it was 1.54; in experiment [15] it was 2.84; in experiment [17], 0.106. Moreover, the values for the composite z-score in experiment [18], in [19] and in [20] were 0.866, 1.09 and -0.0509, respectively. Besides, the z-score in experiment [8] is -0.775 (inactive); in experiment [12] it was -0.559 (inactive); in experiment [13], -0.0812 (inactive); in experiment [14] it was 2.82 (inactive); in [16] it was 1.97 (inactive).
